This passage reports max response results from PubChem BioAssay AID2314 (National Center for Advancing Translational Sciences (NCATS), 2010).

Structures are written as SMILES. Among all 300,000 compounds or so, about 37,000 (12%) were called active. The sample holds actives, similar compounds and a random draw of the others, so the mix is not that of the screen. Unmarked numbers belong to inactive results. Rule as the data show it: active = max response mostly above about 13% (no sharp cut-off); inactive = mostly below about 14%.

This experiment can be described thus: Cycloheximide Counterscreen for Small Molecule Inhibitors of Shiga Toxin. Also: read at 38.3 µM for the half of the compounds with a filed dose; 0% is about no effect. Conditions: cell reporter, cycloheximide protein synthesis inhibition counterscreen; stronger effect = higher value.
Turning to `Cc1ccc(NS(=O)(=O)c2c(C)[nH]c(=O)[nH]c2=O)cc1C`, the max response was -1.76%.
Consider `Cc1ccc(-c2ccc(=O)n(Cc3ccc(F)cc3Cl)n2)cc1`, for which the max response is 7.94%.
Consider `CCc1nn(CC(=O)N2CCN(CC)CC2)c(=O)c2cccn12`, for which the max response is -0.288%.
In the case of `O=C(Nc1cccc(Br)c1)c1ccc2snnc2c1`, the max response is 26.9% (active).
For the compound `COc1ccc(S(=O)(=O)NCCc2c[nH]c3ccccc23)cc1OC`, the max response was 2.61%.
Consider `COC(=O)c1ccc(S(=O)(=O)N2CCc3ccccc3C2)cc1`, for which the max response was -0.876%.
For the compound `Cc1nc2ccc(S(=O)(=O)N(C)CC(=O)NC(C)c3ccccc3)cc2s1` (stereo not drawn), the max response is -0.483%.
`COc1cccc(NC(=O)c2ccc(S(=O)(=O)N(C)C)cc2)c1`: the max response is 9.95%.
As for `CC1CN(c2nc(-c3ccccc3)nnc2-c2ccccc2)CC(C)O1` (stereo not drawn), the figure is -4.84%.
For the compound `CC(C)N1CCC(=NNc2ccc([N+](=O)[O-])cc2S(=O)(=O)N2CCOCC2)CC1`, the max response is -2.55%.
For `CC(C)OC(=O)c1sc2nc3c(cc2c1N)C(=O)CCC3`, the max response was 19.5% (active).
`COC(=O)Cc1cnc(NC(=O)CSc2nc(C(C)C)cc(=O)[nH]2)s1`: the max response is -1.1%.
In the case of `CCCCOC(=O)CCCc1ccc([N+](=O)[O-])cc1[N+](=O)[O-]`, the max response is -1.18%.
Regarding `CN(c1cccc(NC(=O)c2ccc(CN3CCc4ccccc4C3)cc2)c1)S(C)(=O)=O`, the max response is -1.55%.
With `CN(Cc1cnccn1)C(=O)c1cc(COc2cccc(C(F)(F)F)c2)on1`, the max response was 37.1% (active).
Take `CCOC(=O)/C(C#N)=C\c1c(C)cc(C)c(COC(C)=O)c1C`: the max response is 0.938%.
`COc1ccccc1N=Nc1c(O)[nH]c(=S)[nH]c1=O`: the max response is 18.5% (active).
Regarding `CSCC[C@H](NC(=O)N1CCn2c1nc1ccccc12)C(=O)NC1CCCCC1`, the max response was 19.4%.
As for `O=C(Nc1ccc(Br)cc1)c1cc(S(=O)(=O)Nc2ccccn2)ccc1Cl`, the max response is 0.597%.
On to `COC(=O)c1sc(NC(=S)NC(=O)c2ccc(C)cc2)nc1C`, for which the max response is 9.32%.
As to `COc1ccc(-c2ccc(OC(=O)NC3CCS(=O)(=O)C3)cc2)cc1` (stereo not drawn), the max response was 28.5% (active).
`O=C(O)c1ccc(-n2nc(-c3ccccc3)c3ccccc3c2=O)cc1`: the max response was 15%.
Consider `CN(C)N1C(N)=C(C#N)C(c2ccc(Br)cc2)C2=C1CCCC2=O` (stereo not drawn), for which the max response was 11.2%.
For `Cc1cnc(CN(C)C(=O)CC2C(=O)NCCN2Cc2cccc(F)c2F)[nH]1` (stereo not drawn), the max response was 3.11%.
For the compound `CC(=O)NCCc1nc2cc(NC(=O)c3ccccc3)ccc2n1C`, the max response was 20.2%.
Regarding `O=C(CSc1nnc(SCc2ccc(Cl)cc2)s1)N/N=C/c1ccccc1Cl`, the max response was 12.5% (active).
As to `O=C(Nc1nccs1)c1cc(S(=O)(=O)N2CCOCC2)c(Cl)cc1Cl`, the max response was -3.9%.
`COc1cccc(-c2noc(C3CCCN(C(=O)c4ccc(F)cc4)C3)n2)c1` (stereo not drawn): the max response was 20.6% (active).
Turning to `O=[N+]([O-])c1cccc(S(=O)(=O)NCc2ccccn2)c1`, the max response was -2.36%.
For `Cc1ccc(NC(=O)NC(=O)N(C2CCCCC2)S(=O)(=O)c2ccccc2)cc1`, the max response is 40.9% (active).
As for `Cc1cc(CNC(=O)c2cccc([N+](=O)[O-])c2)c2ccccc2n1`, the max response was 18.3%.
As for `CCc1n[nH]c(=S)n1/N=C/c1c[nH]c2ccc(Br)cc12`, the max response was -1.29%.
As for `COc1ccc(CN(Cc2ccc(OC)cc2)C(=O)c2cccs2)cc1`, the figure is 4.04%.
Regarding `Fc1ccc(COc2cccc(-c3n[nH]c(=S)o3)c2)cc1`, the max response was 5.34%.
Regarding `O=S(=O)(O)c1nc2ccccc2n1Cc1ccc(Cl)cc1Cl`, the max response is -2.23%.
For `COC(=O)CN1C(=O)C(C)(C)Oc2ccc(C(=O)Nc3cccc(OC)c3)cc21`, the max response was -5.75%.
`COc1ccc(NC(=O)c2cc(-c3cc(OC)c(OC)c(OC)c3)nc3ccccc23)c(OC)c1`: the max response was -6.98%.
For `COc1ccc2c(-c3ccccc3)cc(SCC(=O)N(C)C3CCS(=O)(=O)C3)nc2c1` (stereo not drawn), the max response is -1.72%.
On to `Cc1cc(C(=O)N/N=C/c2ccc(N3CCOCC3)cc2)c(C)o1`, for which the max response is 26.5% (active).
As to `CCOC(=O)c1ccc(COC(=O)c2cc(=O)[nH]c3ccccc23)o1`, the max response was -2.02%.
Under `CC1CCN(C(=O)c2cc3nc(C4CC4)cc(C(F)(F)F)n3n2)CC1` stands 1.99%.
On to `COc1ccc(C(C(=O)NC(C)(C)C)N(Cc2ccc(F)cc2)C(=O)CCC(=O)Nc2cc(C)on2)cc1` (stereo not drawn), for which the max response was -0.261%.
Turning to `Cc1cccc(NC(=O)CCn2c(=O)oc3ccccc32)c1`, the max response was -4.29%.
Under `Cc1nc2ccccc2nc1N/N=C/c1ccc(O)cc1O` stands 25% (active); under `Cc1ccc(-c2csc(-c3cc(C)on3)n2)cc1`, 17% (active).
As for `O=C(/C=C/c1ccco1)Nc1cccc(-c2nc3ccccc3[nH]2)c1`, the max response is 51.8% (active).
Turning to `Cc1csc(NC(=O)CSc2nc(=O)cc(N)n2-c2ccc(F)cc2)n1`, the max response is 16.3%.
`Cc1nn(-c2ccccc2)c(C)c1NC(=O)CCl`: the max response is 17.3%.
Consider `COc1ccc2ccccc2c1/C=N/NC(=O)c1cc(C)[nH]n1`, for which the max response is -1.72%.
With `CC(=O)c1ccc(S(=O)(=O)N2CCC3(CC2)OCCO3)cc1`, the max response is -6.29%.
In the case of `O=C(Nc1ccc(S(=O)(=O)Nc2nccs2)cc1)c1cccc(S(=O)(=O)N2CCOCC2)c1`, the max response was -1.31%.
Consider `COCCSc1nnc(NC(=O)CCS(=O)(=O)Cc2ccccc2)s1`, for which the max response was -1.53%.
Under `COc1ccc(NC(=O)CCC(=O)Nc2cc(OC)c(NC(=O)c3ccco3)cc2OC)c(OC)c1` stands -4.97%.
Consider `Cc1ccc(OCc2nc3ccccc3n2C)cc1`, for which the max response is 26.1% (active).
Take `CC(=O)N1CCN(C(=O)C2(NC(=O)Nc3ccc(C)cc3)CCCCC2)CC1`: the max response was 6.9%.
Turning to `O=C(COC(=O)c1ccccc1)Nc1ccccc1Sc1ccccc1`, the max response is 9.64%.
Take `Cc1c(NC(=S)NCc2ccc(F)cc2)cccc1[N+](=O)[O-]`: the max response is -2.87%.
As to `NS(=O)(=O)c1cccc(NC(=O)CC23CC4CC(CC(Br)(C4)C2)C3)c1`, the max response is -0.826%.
`O=C(NCCS(=O)(=O)N1CCN(c2ccccc2F)CC1)c1ccc(Br)o1`: the max response was 8.75%.
Regarding `COc1ccccc1/C=C/C(=O)NC(=S)N1CCOCC1`, the max response is 47.7% (active).
Under `CC1CCN(S(=O)(=O)c2ccc3c(c2)n(C)c(=O)n3C)CC1` stands 2.78%.
With `O=C(CN1CCN(c2ccccn2)CC1)NCc1cccs1`, the max response is -3.83%.
Turning to `COC(=O)c1cc2c(N)c(C(=O)c3ccc(Cl)cc3)sc2nc1C(OC)OC`, the max response was -3.14%.
